Laboratory results published in the supplement of paper PMC10338343.
± gives the standard deviation.

System: MILI (PIWIL2) piRISC loaded with L1MC piRNA (26 nt)
Assay: pre-steady-state target cleavage rate (min^-1); guide: L1MC piRNA 5'p-UAACUAAAUACUAUGCAAGCUGUAGG; MIWI and MILI are mouse PIWI proteins and EfPiwi is from a freshwater sponge; tags in brackets are library labels; higher = faster piRNA-guided slicing of the target
Procedure, shortened: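 For Cleave-'n-Seq, a transcribed, DNA-blocked target RNA library […] met 1 nM active affinity-purified piRISC with one synthetic guide at 33 °C for 0–8 or 0–960 min in HEPES–potassium acetate buffer, with or without 500 nM GTSF1 partner protein. Uncleaved targets were sequenced and normalised to depth and weakly complementary targets, with three trials pooled and k3 capped at 0.0001 min^-1. A burst-and-steady-state fit supplied the pre-steady-state cleavage rate.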

[1] = auxiliary factor: none (no GTSF1)
[2] = auxiliary factor: 500 nM mouse GTSF1
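Also: 1 nM active piRISC with 0.1 nM target library at 33 °C single turnover.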

Sequence | pre-steady-state target cleavage rate [1] | pre-steady-state target cleavage rate [2]
UCCUGGAUGUCGAUGCAUACUAUUUUGUUA | < 0.0001 | 
UCCUGGAUGAGCUUGCAUAGUAUAUAGUAA |  | 0.163 ± 0.039
UCCUCCUACAGCUUGCAUAGAUUUUACAAA |  | 0.0174 ± 0.0071
UCCUGGAUCUCGUUGCAUAGUAUUUAGAAA |  | 0.141 ± 0.024
UCCUGGAUGUCGAACCAUAGUAUUAAGUAA | < 0.0001 | 
